Measurements: PubChem BioAssay (Tox21)
Inconclusive results are not listed. Calls of active or inactive are those of the source. The call rests on the fitted dose curve; in most records, active means well fitted cell-killing curve with a large enough effect in the repeat runs; inconclusive means weak or mixed curves, or effect the other way; inactive means flat fitted curve, though single readings scatter.

test: qHTS assay to identify small molecule antagonists of the estrogen receptor alpha (ER-alpha) signaling pathway using the BG1 cell line in the presence of 0.1 nM 17-beta-estradiol - cell viability counter screen (AID 1259241); settings: VM7Luc4E2 (BG1) viability, CellTiter-Fluor protease, 22 h, 0.1 nM estradiol agonist added; series mostly up to 92.4 µM; activity change, negative = cytotoxicity: at the top concentration; further: nearly all actives have a fitted effect of over 40% in size
Description: National Center for Advancing Translational Sciences [NCATS]
NIH Chemical Genomics Center [NCGC]
U.S. Environmental Protection Agency [EPA]
National Institutes of Environmental Health Sciences [NIEHS]
National Toxicology Program [NTP]
U.S. Food and Drug Administration [FDA]
Estrogen receptor (ER), a member of the nuclear hormone receptor plays an important role in development, metabolic homeostasis and reproduction. Two subtypes of ER, ER-alpha and ER-beta, have similar expression patterns with some uniqueness in both types. Endocrine disrupting chemicals (EDCs) and their interactions with steroid hormone receptors like ER causes disruption of normal endocrine function. Therefore, it is important to understand the effect of environmental chemicals in ER signaling pathway. For identifying ER antagonists, VM7Luc4E2 cell line was used to screen against Tox21 compound libraries.
VM7Luc4E2 cell line (provided by Denison MS, University of California) endogenously express full-length ER-alpha and is stably transfected with a plasmid containing four estrogen responsive elements (ERE) upstream of a luciferase reporter gene. The current screening for identification of ER-alpha inhibitors against Tox21 compound libraries used lower concentration (0.1 nM) of 17beta-Estradiol as a stimulator. The cytotoxicity of the Tox21 compound libraries against VM7Luc4E2 cell line was tested by measuring live-cell protease activity using CellTiter-Fluor assay in the same wells.
Tox21 Assay Protocol Summary:
VM7Luc4E2 cells were cultured in phenol red free assay medium containing 10% charcoal stripped FBS for 5 days prior to the assay. The cells were dispensed at 4,000 cells/well in 4 uL of assay medium into white wall/solid-bottom 1536-well plates (Corning Life Sciences, Corning, NY) using a Multidrop Combi (ThermoFisher Scientific, Waltham, MA) dispenser. After the assay plates were incubated at 37C and 5% CO2 for 24 hr, 23 nL of compounds dissolved in DMSO, positive controls or DMSO only was transferred to the assay plates by a Pintool station (Kalypsys, San Diego, CA). The transfer of compounds was followed by the addition of 1 uL of 0.1 nM (final concentration) agonist (17beta-Estradiol)/assay medium using a Flying Reagent Dispenser (FRD, Aurora Discovery, San Diego, CA). The plates were incubated at 37C and 5% CO2 for 22 hr. For cytotoxicity assay, 1 uL of CellTiter-Fluor reagent (Promega Corporation, Madison, WI) was added to each well using the FRD and after 30 min incubation at 37C and 5% CO2, The fluorescence intensity was measured using ViewLux plate reader (PerkinElmer, Shelton, CT).
On the % scale 0 is the no-effect control and ±100 the full control effect.

Structure (SMILES)	activity change, negative = cytotoxicity
O=C(CCS)OCC(COC(=O)CCS)(COC(=O)CCS)COC(=O)CCS	-8.69% (inactive)
CCNc1nc(N)nc(Cl)n1	1.25% (inactive)
CC1C(C)(C)C2=C(C(=O)CCC2)C1(C)C (stereo not given)	-0.713% (inactive)
CCCCCCCCCCCCCCCC(=O)OCC	1.73% (inactive)
CC(CCc1ccc(O)cc1)NCCc1ccc(O)c(O)c1 (stereo not given)	-19.6% [at 42.5 µM] (inactive)
CC(=O)NCCO	1.17% (inactive)
CCN(CC)CCOC(=O)C(c1ccccc1)c1ccccc1	0.729% [at 42.5 µM] (inactive)
O=C(Oc1ccccc1)c1ccc2ccccc2c1O	-1.91% (inactive)
CC(=O)OCC1=C(C(=O)O)N2C(=O)[C@@H](NC(=O)CSc3ccncc3)[C@H]2SC1	1.97% [at 42.5 µM] (inactive)
O=C(c1ccccc1)c1ccc(O)cc1	-14.5% (inactive)
O=C(Nc1ccc(C(=O)O)c(O)c1)c1ccccc1	0.567% [at 42.5 µM] (inactive)
CC(=O)C(=O)CC(C)C	2.89% (inactive)
COc1ccc(N)c([N+](=O)[O-])c1	-10.6% (inactive)
O=S(=O)(Cl)c1c(Cl)cccc1Cl	11.6% (inactive)
CC(CN(CCN(CC(C)OCCO)CC(C)OCCO)CC(C)OCCO)OCCO (stereo not given)	1.05% (inactive)
CC(CO)(CO)C(=O)O	7.39% (inactive)
COC(=O)CC(C(C)=O)C(=O)OC (stereo not given)	5.88% (inactive)
CCCc1nc2c(C)cc(-c3nc4ccccc4n3C)cc2n1Cc1ccc(-c2ccccc2C(=O)O)cc1	-6.24% [at 42.5 µM] (inactive)
COC1CCC=CO1 (stereo not given)	0% (inactive)
O[C@@H](CNC[C@H](O)[C@H]1CCc2cc(F)ccc2O1)[C@@H]1CCc2cc(F)ccc2O1	-4.67% [at 42.5 µM] (inactive)

Structure (SMILES)	activity change, negative = cytotoxicity
Cc1ccc(Cl)cc1N	8.48% (inactive)
C=C(C)C(=O)OCCC(F)(F)C(F)(F)C(F)(F)C(F)(F)C(F)(F)C(F)(F)F	-5.46% (inactive)
CC1=CC[C@@H]2C[C@H]1C2(C)C	3.19% [at 19 µM] (inactive)
CCCCCCCCCCCCCOS(=O)(=O)O	0.182% (inactive)
CC(=O)N[C@@H](Cc1ccc(O)cc1)C(=O)O	1.82% [at 42.5 µM] (inactive)
[Cl][Nd]([Cl])[Cl]	8.76% (inactive)
CC(=O)OCCC(C)CC(C)(C)C (stereo not given)	-2.18% (inactive)
CC(C)(C)S	2.23% (inactive)
CCC(Cl)CC(Cl)C(Cl)C(Cl)C(Cl)C(C)Cl (stereo not given)	0.764% [at 19 µM] (inactive)
Cc1ccc(Nc2c(F)cccc2Cl)c(CC(=O)O)c1	3.82% [at 42.5 µM] (inactive)
Cc1ccc2c(c1[N+](=O)[O-])C(=O)c1ccccc1C2=O	3.52% [at 42.5 µM] (inactive)
BrC(Br)C(Br)Br	4.6% (inactive)
COc1ccc(-c2cc(C(F)F)nn2-c2ccc(S(N)(=O)=O)cc2)cc1F	15.5% [at 42.5 µM] (inactive)
Nc1nc2ccc(OC(F)(F)F)cc2s1	3.65% [at 42.5 µM] (inactive)
N[C@@H](Cc1cc(I)c(O)c(I)c1)C(=O)O	-0.414% [at 42.5 µM] (inactive)
NC(=O)CCCCC(N)=O	0% (inactive)
CCCCCCCCCCCCCOC(=O)CCSCCC(=O)OCCCCCCCCCCCCC	6.24% [at 19 µM] (inactive)
Nc1ccc(S(=O)(=O)NCc2ccccc2)cc1	-1.53% [at 42.5 µM] (inactive)
COc1cc(NS(=O)(=O)c2ccc(N)cc2)nc(C)n1	4.71% [at 42.5 µM] (inactive)
CCCCCCCCCCCC(=O)OCC(O)CO (stereo not given)	-4.78% (inactive)
